Assay outcomes as filed in PubChem BioAssay.
PLK1 PBD inh: blocks phosphopeptide binding to human Plk1 polo box domain; P53350; Plk1 PBD phosphopeptide binding, fluorescence polarization; inhibition, %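 (tested at about 20 µM)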; 0.13% of 97,000 active; in the data active = inhibition above about 34%, passing the limit was not always enough
ROCK2 inh: ROCK2 (human) kinase inhibition | O75116 | purified ROCK2, Kinase-Glo ATP depletion luminescence | 0.35% of 60,000 active | AID 604 | inhibition, % at 6 µM;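 active = inhibition above the screen-wide mean inhibition plus 3 SD, cut at about 18% in these data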;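 note: plate controls were DMSO wells for no effect and Y-27632 control wells after no-enzyme background subtraction for full effect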
Target sequence (O75116 whole entry, looked up): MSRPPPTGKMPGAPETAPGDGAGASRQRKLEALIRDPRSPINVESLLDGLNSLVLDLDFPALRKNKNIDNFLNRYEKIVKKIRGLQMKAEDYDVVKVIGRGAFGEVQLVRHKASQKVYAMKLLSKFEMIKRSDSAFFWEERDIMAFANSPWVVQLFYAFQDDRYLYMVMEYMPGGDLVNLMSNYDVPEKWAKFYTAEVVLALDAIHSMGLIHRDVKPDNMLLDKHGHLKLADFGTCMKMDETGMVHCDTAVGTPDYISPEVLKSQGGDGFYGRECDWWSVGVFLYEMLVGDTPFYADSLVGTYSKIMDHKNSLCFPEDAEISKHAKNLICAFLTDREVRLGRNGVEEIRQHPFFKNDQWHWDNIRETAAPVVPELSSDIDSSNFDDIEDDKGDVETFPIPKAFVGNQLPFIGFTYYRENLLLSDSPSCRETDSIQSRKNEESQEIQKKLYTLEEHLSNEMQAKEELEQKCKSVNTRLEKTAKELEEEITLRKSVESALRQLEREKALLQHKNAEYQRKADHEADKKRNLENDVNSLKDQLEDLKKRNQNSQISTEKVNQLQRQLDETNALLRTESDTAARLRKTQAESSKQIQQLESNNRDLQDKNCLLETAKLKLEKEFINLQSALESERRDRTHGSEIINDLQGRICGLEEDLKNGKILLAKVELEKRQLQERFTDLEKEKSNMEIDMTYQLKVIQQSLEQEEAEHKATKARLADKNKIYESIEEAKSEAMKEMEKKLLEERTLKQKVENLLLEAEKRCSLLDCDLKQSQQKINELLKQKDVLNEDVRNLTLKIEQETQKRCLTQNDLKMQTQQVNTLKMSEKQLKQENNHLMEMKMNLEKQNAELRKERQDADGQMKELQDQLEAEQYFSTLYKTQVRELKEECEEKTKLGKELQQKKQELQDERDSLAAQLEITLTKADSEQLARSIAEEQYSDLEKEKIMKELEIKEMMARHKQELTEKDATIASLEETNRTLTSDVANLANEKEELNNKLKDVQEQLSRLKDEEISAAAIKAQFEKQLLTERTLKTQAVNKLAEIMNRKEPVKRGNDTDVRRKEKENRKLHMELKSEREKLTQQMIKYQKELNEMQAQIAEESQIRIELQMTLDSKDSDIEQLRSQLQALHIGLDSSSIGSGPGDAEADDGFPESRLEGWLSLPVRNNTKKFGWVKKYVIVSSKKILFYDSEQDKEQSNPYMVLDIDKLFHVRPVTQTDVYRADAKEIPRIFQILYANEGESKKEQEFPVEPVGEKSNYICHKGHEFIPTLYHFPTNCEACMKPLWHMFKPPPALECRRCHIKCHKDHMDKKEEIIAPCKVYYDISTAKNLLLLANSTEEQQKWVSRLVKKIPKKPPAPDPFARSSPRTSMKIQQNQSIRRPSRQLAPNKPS
PLK1 kinase inh: inhibitors of human PLK1 kinase; P53350; recombinant PLK1 kinase, TR-FRET peptide phosphorylation; inhibition, % at 10 µM; 0.53% of 97,000 active; AID 619;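 active = inhibition of 50% or more in the single-concentration screen; inactive = inhibition below 50%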;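 note: 0% = DMSO max control and 100% = H-89 dihydrochloride min control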
FAK blocker: FAK (human) kinase inhibition; Q05397; biochemical FAK kinase activity assay; inhibition, %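 (tested at 7 µM)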; 0.84% of 97,000 active; AID 727;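 note: 0% = DMSO and 100% = reference compound high control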
JNK3 blocker: inhibitors of human JNK3 kinase. purified JNK3 kinase activity, HTS. 0.61% of 60,000 active. AID 746. inhibition, % at 8 µM. P53779; in the data active = inhibition above about 17%;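 note: 0% = DMSO and 100% = reference inhibitor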
PKA kinase inh: PKA (human) kinase inhibition. inhibition, % at 6 µM. 0.1% of 65,000 active. PKA Kemptide phosphorylation, Kinase-Glo ATP luminescence. P17612. AID 524;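 active = inhibition above the screen-wide mean inhibition plus 3 SD, cut at about 21% in these data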
PBD redox DR: generates H2O2 by redox cycling, flagging false Plk1 PBD hits. shares compounds with PLK1 PBD inh. redox cycling H2O2 generation, DTT, counter-screen. 120 tested, under 10 active. AID 876. EC50, µM; call rule not given here
FAK inh confirm: FAK (human) inhibition confirmed; shares compounds with FAK blocker; FAK kinase biochemical inhibition assay; inhibition, % at 7 µM; 28% of 750 active; AID 794
* = called active by the depositor; / = no result given. Rows were chosen to be rich in hits. Some 1.5% of all compounds tested hit in one or more screens of this group. Cut-off read from the data, not from the text of the source, unless noted: active = inhibition above about 19%; inactive = the rest.

SMILES	PLK1 PBD inh	ROCK2 inh	PLK1 kinase inh	FAK blocker	JNK3 blocker	PKA kinase inh	FAK inh confirm	others
O=c1cc(N2CCN(c3ccc(F)cc3)CC2)[nH]c(=O)n1Cc1ccc(F)cc1	13	/	-7	-4	/	/	/
Cc1cccc2[nH]c3c(N4CCN(C(=O)c5ccco5)CC4)ncnc3c12	51*	/	1	2	/	/	/	PBD redox DR=>50
COc1ccc(C)cc1S(=O)(=O)N1c2ccccc2CC1C (stereo not given)	-19	/	-3	1	/	/	/
COc1ccccc1N1CCN(C(=O)CSc2ncccc2-c2nc3ccccc3[nH]2)CC1	14	/	-11	2	/	7	/
CCC(C)NC(=O)C1CCCN(S(=O)(=O)c2ccc(-n3cnnn3)cc2)C1 (stereo not given)	-14	4	-12	0	10	4	/
CCOc1cc(C(=S)N2CCCCC2)ccc1OCC(=O)NCc1ccccc1	6	/	-3	-3	/	/	/
COc1cccc(-c2cn3nc4c(nc3n2)CCCC4)c1	-8	-20	0	27*	7	7	0
CCCC1=[N+](CC)CCn2c(C)ccc21	11	-1	-11	0	0	2	/
CCC(C)c1ccc(NC(=O)C2CC2)cc1 (stereo not given)	63*	1	-12	3	-4	3	/	PBD redox DR=>50
Cc1cc(C)n(C(=O)CN2C(=O)COc3ccccc32)n1	/	4	/	/	0	4	/
CCn1c(SCc2nc3ccccc3[nH]2)nnc1-c1cccnc1	11	/	-8	1	/	/	/
CCC(C)C(NS(=O)(=O)c1ccc(C)cc1)C(=O)NCCN1CCOCC1 (stereo not given)	/	4	/	/	3	10	/
O=C(c1ccco1)[C@@H]1[C@@H]2C(=O)N(c3ccc(Br)cc3)C(=O)[C@@H]2C2c3ccccc3C=CN21 (stereo not given in full)	-15	8	2	19*	0	12	4
CCOC(=O)c1sc2c(c1C)C(c1cccs1)C1=C(CCCC1=O)N2 (stereo not given)	-7	3	-13	24*	-2	5	19*
O=C1NC(=O)[C@@H]2C3c4ccccc4C=CN3[C@H](C(=O)c3cccs3)[C@H]12 (stereo not given in full)	-15	5	-6	20*	-3	13	12
CCOC(=O)c1sc2nc(-c3ccco3)c3c(c2c1N)CC(C)(C)OC3	/	1	/	/	-3	7	/
CCN(CC)CCCNC(=O)C1CCC(=O)N(c2ccc(OC)cc2)C1c1ccc(F)cc1 (stereo not given)	3	/	-12	-4	/	-1	/
Nc1ccc(-n2cnc3cc([N+](=O)[O-])ccc32)cc1	12	/	-3	26*	/	/	14
O=C(c1ccco1)[C@@H]1[C@@H]2C(=O)N(c3ccc(F)cc3)C(=O)[C@@H]2C2c3ccccc3C=CN21 (stereo not given in full)	9	5	-8	35*	4	9	7
CCC1=NNc2cccc3c(OC)ccc1c23	-1	/	68*	82*	/	/	26*
COc1ccc(-c2nc(CSCC(=O)NC3CCCc4ccccc43)c(C)o2)cc1OC (stereo not given)	-10	/	-16	-2	/	/	/
CCOC(=O)c1[nH]c(C)c(C(=O)OCC)c1C	-12	7	-8	11	3	9	/
CCN(CC)C(=O)CSc1nc2ccc(NC(=O)CSc3nnc(N)s3)cc2s1	-5	/	-12	21*	/	/	3
O=C(COC(=O)Cc1ccc(S(=O)(=O)N2CCOCC2)s1)NCc1ccc(Cl)cc1	-7	/	-10	0	/	/	/
CCC(Sc1nc2c(c(=O)n1CC)SC(C)C2)C(=O)OC (stereo not given)	12	/	-11	1	/	/	/
SMILES	PLK1 PBD inh	ROCK2 inh	PLK1 kinase inh	FAK blocker	JNK3 blocker	PKA kinase inh	FAK inh confirm	others
Nc1cc2nsnc2cc1Br	118*	/	25	-3	/	/	/	PBD redox DR=13*
CCOC(=O)c1oc2ccc(Br)cc2c1NC(=O)CN1CCN(C)CC1	-13	3	-9	-2	5	0	/
CCOC(=O)Cc1csc(NC(=O)CSc2nnc(-c3ccc(F)cc3)o2)n1	40*	4	5	3	-7	9	/	PBD redox DR=>50
Cc1cccc(NC(=O)NCc2ccc3c(c2)cc(C)n3C)c1	2	/	-24	22*	/	/	-7
CCOc1ccccc1N1CCN(C2=C(NS(=O)(=O)c3cccs3)C(=O)c3ccccc3C2=O)CC1	59*	/	7	-1	/	/	/	PBD redox DR=>50
CCOC(=O)C1CCN(C(=O)CS(=O)Cc2nc(-c3ccc(C)cc3)oc2C)CC1 (stereo not given)	-18	7	-8	-2	-3	5	/
CC1CCCC(NC2CCCCNC2=O)C1 (stereo not given)	43*	6	-2	7	0	6	/	PBD redox DR=>50
S=c1[nH]nc(Cc2sc(-c3ccccc3)nc2-c2ccccc2)o1	12	/	-13	-3	/	/	/
Cc1onc(-c2ccccc2)c1C(=O)N1CCN(CCc2ccccc2)CC1	2	6	-8	-2	-7	9	/
NC(=O)Cn1c(S(=O)(=O)Cc2ccccc2)nc2ccccc21	43*	3	-12	3	-2	5	/	PBD redox DR=>50
CCOC(=O)Nc1ccc(C)cc1Br	-13	3	1	0	3	4	/
CC(=O)c1sc2nc(C)cc(C)c2c1N	9	/	-10	20*	/	/	5
C=CCn1c2ccccc2c2nnc(SCc3ccc4nonc4c3)nc21	50*	-1	-6	-1	-1	-4	/	PBD redox DR=>50
Cc1cc([N+](=O)[O-])c2[nH]c(C(=O)N/N=C/c3ccccc3C(=O)O)c(-c3ccccc3)c2c1	6	/	-6	29*	/	/	-5
C=CCn1c2ccccc2c2nnc(SCC(=O)Nc3cc(C)on3)nc21	5	/	-5	-1	/	/	/
CC(C)Cn1[nH]c2c3c(ccc2c1=O)C(=O)c1ccccc1C3=O	-8	/	-11	27*	/	/	6
COc1cccc(CNCC(=O)N2C(C)CCCC2C)c1 (stereo not given)	-2	5	-10	-2	-3	13	/
Cn1c(SCC(=O)Nc2ccc3nc(SCC(=O)N4CCCC4)sc3c2)nnc1-c1ccc(N)cc1	21	/	-11	31*	/	/	32*
CC(=O)[C@H]1[C@@H]2C(=O)N(c3cccc(Cl)c3)C(=O)[C@@H]2[C@H]2c3ccccc3C=CN21	-18	3	0	23*	6	0	6
O=C(Nc1ccc(NC(=S)NC(=O)c2ccccc2Cl)cc1)c1cccc(Cl)c1	11	/	-7	8	/	/	/
O=C(Nc1ccc(N2CCOCC2)cc1)c1cn2ccccc2n1	1	/	-5	2	/	/	/
COc1ccc(NC(=O)CN2CCN(C3c4ccccc4-c4ccccc43)CC2)cc1	-23	/	-3	5	/	/	/
C=CCn1c(P(=O)(O)c2ccccc2)nc2ccccc21	5	/	-14	35*	/	/	24*
Cc1ccc(NC(=O)C2CC=CCC2C(=O)N2CCCCC2)cc1 (stereo not given)	43*	3	3	-11	2	4	/	PBD redox DR=>50
CCSC1=C(C#N)C(c2cccc(Br)c2)CC(=O)N1 (stereo not given)	-17	1	-10	-1	3	2	/
CCOC(=O)Cc1csc(NC(=O)CSc2nnc(-c3ccc(C)cc3)o2)n1	-1	2	-4	2	-2	2	/
